Here are results for five molecules from PubChem BioAssay (NCI).

Molecules are shown by their SMILES. This is part of a sample that, as a whole, favours compounds with a hit. Of some 79,000 tested, about 15% had one in any assay. Unmarked numbers belong to inactive results. Calls of active or inactive are those of the source. Rule as the data show it: active = growth inhibition above about 70%; inactive = the rest.

Assay [1] in a line: NCI Yeast Anticancer Drug Screen. Data for the rad50 strain (AID 155).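 Also: 0% = growth of vehicle-only cultures of the same strain.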 The conditions noted are these: S. cerevisiae rad50 strain growth inhibition, hits give high values. In a few lines: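 Yeast carrying a defined DNA repair defect were exposed to test compounds, and growth was compared with vehicle-treated controls to give percent inhibition.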
Assay [2] is described as follows: NCI Yeast Anticancer Drug Screen. Data for the mec2-1 strain (AID 157). The conditions noted are these: S. cerevisiae mec2-1 strain, hits give high values. In short, it runs like this:
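Yeast mec2-1 mutant treated with compound. Readout: growth inhibition vs vehicle controls.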

Assay [3] is described as follows: NCI Yeast Anticancer Drug Screen. Data for the sgs1 mgt1 strain (AID 161).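 Also: 0% = growth of cultures given vehicle only.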 The note with it: S. cerevisiae sgs1 mgt1 strain, hits give high values. In a few lines: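 Inhibition of yeast growth, normalised to vehicle-treated controls, is reported for a strain bearing genetic alterations in DNA damage repair.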
Assay [4] can be described thus: NCI Yeast Anticancer Drug Screen. Data for the cln2 rad14 strain (AID 165).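 Also: 0% = growth equal to vehicle treated cultures.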 The note with it: S. cerevisiae cln2 rad14 strain, hits give high values. In a few lines: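 cln2 rad14 yeast strain; compound exposure; growth inhibition read vs vehicle controls.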
The nature of assay [5]: NCI Yeast Anticancer Drug Screen. Data for the bub3 strain (AID 167). The conditions noted are these: S. cerevisiae bub3 mutant strain, hits give high values. In a few lines: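 Compounds were applied to a genetically altered yeast strain carrying a cell-cycle control defect. Growth inhibition was scored against vehicle-treated controls.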
A short description of assay [6]: NCI Yeast Anticancer Drug Screen. Data for the mlh1 rad18 strain (AID 175). The note with it: S. cerevisiae mlh1 rad18 strain growth inhibition, hits give high values. In a few lines:
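Yeast w/ defined DNA-repair lesions; compound exposure; growth vs vehicle controls → % inhibition.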

Where [7] appears, read: at 5.0 µM (retest, dose inferred, filed as 0.5).
Setting [8] is: at 50.0 µM (retest, dose inferred, filed as 5.0).

Regarding `N#CSc1ccc(O)cc1`, the growth inhibition in assay [1] (setting [7]) is 0%; in assay [1] (setting [8]), 95% (active); in assay [1] (at 50.0 µM), 94.3% (active); in assay [2] (setting [7]), 1%; in assay [2] (setting [8]) it was 97% (active); in assay [2] (at 50.0 µM), 96.2% (active). Besides, the growth inhibition in assay [3] (setting [7]) was 4%; in assay [3] (setting [8]) it was 97% (active); in assay [3] (at 50.0 µM), 92.6% (active); in assay [4] (setting [7]), 3%; in assay [4] (setting [8]), 97% (active); in assay [4] (at 50.0 µM) it was 93.8% (active). Also, the growth inhibition was 0% in assay [5] (setting [7]); 96% (active) in assay [5] (setting [8]); 96.4% (active) in assay [5] (at 50.0 µM); 1% in assay [6] (setting [7]); 95% (active) in assay [6] (setting [8]); 93.3% (active) in assay [6] (at 50.0 µM).

As for `ClC1=C(Cl)C(Cl)=C(Cl)C1`, the growth inhibition was 6% in assay [1] (setting [7]); 93% (active) in assay [1] (setting [8]); 88.2% (active) in assay [1] (at 50.0 µM); 7% in assay [2] (setting [7]); 97% (active) in assay [2] (setting [8]); 51.4% in assay [2] (at 50.0 µM). Further, the growth inhibition in assay [3] (setting [7]) was 10%; in assay [3] (setting [8]) it was 93% (active); in assay [3] (at 50.0 µM) it was 48.5%; in assay [4] (setting [7]), 5%; in assay [4] (setting [8]), 85% (active); in assay [4] (at 50.0 µM) it was 3.55%. In addition, the growth inhibition in assay [5] (setting [7]) was 4%; in assay [5] (setting [8]) it was 96% (active); in assay [5] (at 50.0 µM), 79.9% (active); in assay [6] (setting [7]), 0%; in assay [6] (setting [8]), 96% (active); in assay [6] (at 50.0 µM) it was 91.5% (active).

Turning to `CCCCCN(CCC)CCCCCCCCCN1CCCc2cc(OC)ccc21`, the growth inhibition in assay [1] (setting [7]) was -8%; in assay [1] (setting [8]) it was -2%; in assay [1] (at 50.0 µM), 97.3% (active); in assay [2] (setting [7]), -6%; in assay [2] (setting [8]) it was -7%; in assay [2] (at 50.0 µM) it was 97.7% (active). The growth inhibition in assay [3] (setting [7]) was 2%; in assay [3] (setting [8]), 2%; in assay [3] (at 50.0 µM), 62.9%; in assay [4] (setting [7]), -7%; in assay [4] (setting [8]), -10%; in assay [4] (at 50.0 µM) it was 97% (active). Further, the growth inhibition in assay [5] (setting [7]) was -4%; in assay [5] (setting [8]), -3%; in assay [5] (at 50.0 µM) it was 91% (active); in assay [6] (setting [7]), -5%; in assay [6] (setting [8]), -5%; in assay [6] (at 50.0 µM) it was 98% (active).

In the case of `CCCC/C=C1/CCC(CN(C)C)C1=O` (stereo not given), the growth inhibition in assay [1] (setting [7]) was 7%; in assay [1] (setting [8]), 60%; in assay [1] (at 50.0 µM), 51.9%; in assay [2] (setting [7]), -2%; in assay [2] (setting [8]), 48%; in assay [2] (at 50.0 µM), 37.4%. Besides, the growth inhibition in assay [3] (setting [7]) was 16%; in assay [3] (setting [8]), 56%; in assay [3] (at 50.0 µM), 81% (active); in assay [4] (setting [7]), 6%; in assay [4] (setting [8]) it was 40%; in assay [4] (at 50.0 µM) it was 46.2%. Also, the growth inhibition in assay [5] (setting [7]) is 14%; in assay [5] (setting [8]) it was 84% (active); in assay [5] (at 50.0 µM), 61.9%; in assay [6] (setting [7]), 19%; in assay [6] (setting [8]), 69%; in assay [6] (at 50.0 µM), 54.2%.

As for `O=C(Nc1ccc(Br)cc1)c1c(-c2ccccc2)c2ccc(O)cc2oc1=O`, the growth inhibition in assay [1] (setting [7]) was 0%; in assay [1] (setting [8]), 96% (active); in assay [1] (at 50.0 µM) it was 96.3% (active); in assay [2] (setting [7]) it was -9%; in assay [2] (setting [8]) it was 97% (active); in assay [2] (at 50.0 µM), 95.5% (active). For the same molecule, the growth inhibition was -5% in assay [3] (setting [7]); 93% (active) in assay [3] (setting [8]); 98.6% (active) in assay [3] (at 50.0 µM); -7% in assay [4] (setting [7]); 95% (active) in assay [4] (setting [8]); 94% (active) in assay [4] (at 50.0 µM). Further, the growth inhibition in assay [5] (setting [7]) was -10%; in assay [5] (setting [8]), 96% (active); in assay [5] (at 50.0 µM) it was 97.2% (active); in assay [6] (setting [7]) it was -3%; in assay [6] (setting [8]) it was 96% (active); in assay [6] (at 50.0 µM), 98.4% (active).
